Experimental data taken from the antibiotic and cytotoxicity screens of Wong et al. (2023).
Hit rate of the full screen: of about 39,000 compounds, about 3,300 (8.5%) were called active. For the sample, actives were picked, then their nearest neighbours and some compounds at random.

system: HepG2; test: cytotoxicity call (relative viability < 0.9); conditions: 10 µM

SMILES | cytotoxicity call
COc1cccc(S(=O)(=O)N2C[C@H](O)COC[C@H]3O[C@H](CC(=O)NCCCN4CCOCC4)CC[C@@H]32)c1 | inactive
C[C@H]1CN([C@@H](C)CO)C(=O)c2cc(C#Cc3cccnc3)cnc2O[C@H]1CN(C)S(=O)(=O)c1ccccc1F | inactive
C[C@H](CO)N1C[C@H](C)[C@@H](CN(C)C(=O)Nc2ccc(F)cc2)Oc2ccc(NC(=O)CCCCCC(=O)Nc3ccccc3N)cc2CC1=O | inactive
C[C@@H]1CCCCO[C@@H](CN(C)Cc2ccc(C(F)(F)F)cc2)[C@H](C)CN([C@@H](C)CO)C(=O)c2cc(NS(=O)(=O)c3ccccc3)ccc2O1 | active
Cc1ccc(S(=O)(=O)NC2=NCN(CCN3CCOCC3)CN2)cc1 | inactive
C[C@@H]1CN([C@@H](C)CO)C(=O)c2cccc(NC(=O)C3CC3)c2O[C@H]1CN(C)Cc1ccc(Oc2ccccc2)cc1 | inactive
Cc1ccc(S(=O)(=O)N2C[C@H](O)COC[C@@H]3O[C@H](CC(=O)NCc4ccc(Cl)c(Cl)c4)CC[C@H]32)cc1 | active
C[C@@H]1[C@@H]([Si](C)(C)F)[C@H](CCO)O[C@@]12C(=O)N(Cc1ccccc1)c1ccc(N(C=O)c3ccccc3)cc12 | inactive
COc1ccc2c3c(n(c2c1)C)[C@@H](CO)N(CC1CCOCC1)C[C@]13CN(C1)C(=O)Cc1cccnc1 | inactive
C[C@H](CO)N1C[C@H](C)[C@@H](CN(C)C(=O)Nc2ccc(C(F)(F)F)cc2)Oc2c(NS(=O)(=O)c3ccc(Cl)cc3)cccc2C1=O | inactive
CCOC(=O)[C@H]1C/C=C/C[C@H](C(=O)OCC)C(=O)O[C@H]2[C@@H](OC)O[C@H](CO)[C@@H](OC(=O)Nc3ccccc3)[C@@H]2OC1=O | inactive
CC(C)NC(=O)N(C)C[C@H]1Oc2ccc(NC(=O)Nc3ccc4c(c3)OCO4)cc2C(=O)N([C@H](C)CO)C[C@@H]1C | inactive
O=C(O)[C@H]1Cc2ccccc2CN1 | inactive
C[C@@H]1CN([C@@H](C)CO)C(=O)c2cc(NC(=O)C3CCCCC3)ccc2O[C@@H](C)CCCCO[C@H]1CN(C)Cc1ccc(Cl)c(Cl)c1 | active
C[C@@H]1CN([C@H](C)CO)C(=O)c2cc(NC(=O)c3ccccc3)ccc2O[C@@H](C)CCCCO[C@H]1CN(C)Cc1ccc(C(F)(F)F)cc1 | inactive
O=C(OC1Cc2c(O)cc(O)cc2OC1c1cc(O)c(O)c(O)c1)c1cc(O)c(O)c(O)c1 (centres undefined) | inactive
COCCOC(=O)N1C(=O)[C@@]2(c3cc(C#Cc4ccc(OC)cc4)ccc31)[C@H](c1ccc(OCCO)cc1)N1[C@H](c3ccccc3)[C@H](c3ccccc3)OC(=O)[C@H]1[C@@H]2C(N)=O | inactive
COCCOC(=O)N1C(=O)[C@@]2(c3cc(C#CC4(O)CCCCCC4)ccc31)[C@H](c1ccc(OCCO)cc1)N1[C@H](c3ccccc3)[C@H](c3ccccc3)OC(=O)[C@H]1[C@@H]2C(=O)N1CCCCCCC1 | active
C[C@H]1CN([C@@H](C)CO)C(=O)Cc2cc(NC(=O)Nc3ccc(Cl)c(Cl)c3)ccc2O[C@H]1CN(C)S(=O)(=O)c1ccc(Oc2ccccc2)cc1 | inactive
C[C@@H]1CN([C@H](C)CO)C(=O)c2cccc(NC(=O)NC3CCCCC3)c2O[C@H]1CN(C)Cc1ccc(-c2ccccc2)cc1 | inactive
N[C@@H](CN1C=CC(=O)C(=O)C1)C(=O)O | inactive
C[C@H]1CN([C@@H](C)CO)C(=O)c2cccc(NC(=O)Nc3ccccc3)c2O[C@@H]1CN(C)C(=O)Nc1cccc2ccccc12 | inactive

SMILES | cytotoxicity call
CN(C)CCNC(=O)[C@H]1Cn2ccnc2C2(CCN(Cc3nccs3)CC2)O1 | inactive
C[C@H]1CN([C@@H](C)CO)C(=O)Cc2cc(NC(=O)Nc3cccc4ccccc34)ccc2O[C@@H]1CN(C)Cc1ccc(Oc2ccccc2)cc1 | inactive
Nc1nc(F)nc2c1ncn2[C@@H]1O[C@H](CO)[C@@H](O)[C@H]1O | active
O=C1O[C@H](c2ccccc2)[C@H](c2ccccc2)N2[C@H]1[C@@H](C(=O)N1CCN(c3ncccn3)CC1)[C@]1(C(=O)Nc3ccc(C#CC4(O)CCCCCC4)cc31)[C@H]2c1ccc(OCCO)cc1 | inactive
COc1ccc2c(c1)n(CCN)c(=O)n2C(=O)[C@@H]1C[C@H](C)CC[C@H]1C(C)C | active
Cc1ccc(S(=O)(=O)Nc2ccc3c(c2)CC(=O)N([C@H](C)CO)C[C@@H](C)[C@@H](CN(C)S(=O)(=O)c2c(C)noc2C)O3)cc1 | inactive
O=C(N/N=C/[C@H](O)[C@@H](O)[C@@H](O)[C@H](O)C(=O)O)c1ccccn1 | inactive
O=C(C[C@H]1C[C@H]2c3cc(NC(=O)Nc4ccc(C(F)(F)F)cc4)ccc3O[C@H]2[C@@H](CO)O1)NCCc1ccccc1 | inactive
NS(=O)(=O)c1ccc(O)c([N+](=O)[O-])c1 | inactive
O=c1[nH]c(=O)c2[nH]c(=O)[nH]c2[nH]1 | inactive
Cn1c(=O)c2c(ncn2C[C@@H](O)CO)n(C)c1=O | inactive
COc1ccc2c3c([nH]c2c1)[C@@H](CO)N(CC1CCCCC1)C[C@]13CCN(CC1)C(=O)Nc1cccc(c1)F | inactive
C[C@@H]1CCCCO[C@H](CN(C)C(=O)Nc2cccc3ccccc23)[C@@H](C)CN([C@H](C)CO)C(=O)c2cc(N(C)C)ccc2O1 | inactive
C[C@@H]1CN([C@H](C)CO)C(=O)Cc2cc(NC(=O)Nc3cccc4ccccc34)ccc2O[C@@H]1CN(C)Cc1ccc(Oc2ccccc2)cc1 | active
COc1ccccc1NC(=O)N(C)C[C@@H]1OCc2ccccc2-c2c(n(C)c3ccccc23)C(=O)N([C@H](C)CO)C[C@H]1C | inactive
C[C@@H]1CN([C@H](C)CO)C(=O)c2cc(NC(=O)CCCCCC(=O)Nc3ccccc3N)ccc2O[C@H]1CN(C)Cc1ccccc1 | inactive
CC(=O)N1CCN(c2ccnc3c2c(=O)n(CC(=O)NC(C)(C)C)c(=O)n3C)CC1 | inactive
CN(C)CCCNC(=O)C[C@H]1CC[C@H]2[C@H](COc3ccc(NC(=O)NC4CCCC4)cc3C(=O)N2C)O1 | inactive
C=C(C)C1=NC(C)(C)C[C@H](C)O1 | inactive
CCNC(=O)C=Cc1cccc(Br)c1 | active
C[C@@H]1CN([C@@H](C)CO)C(=O)Cc2cc(NC(=O)Nc3cccc4ccccc34)ccc2O[C@H]1CN(C)Cc1ccc(-c2ccccc2)cc1 | inactive
C[C@H](NC(=O)C[C@@H]1CC[C@H](NC(=O)CN2CCOCC2)[C@@H](CO)O1)c1ccccc1 | inactive
